# Data as given in PubChem BioAssay (EPA / NIEHS).
# Active and inactive are the calls of the source. The calls were made as follows: active = hit-call score of the fitted dose curve at least 0.9, where 1 is the maximum; inactive = score below 0.9.
# What was measured:
# [1] = read-out: TIMP metallopeptidase inhibitor 2 (TIMP2), TIMP2 (gene 7077); experiment: BSK_KF3CT_TIMP2: BioMAP Diversity Plus: KF3CT Assay for TIMP metallopeptidase inhibitor 2 (TIMP2) Biomarker Activity (AID 2283071); settings: primary human keratinocytes with fibroblasts; actives raise or lower the signal
# How it was run: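 Keratinocyte–fibroblast co-culture, 24 h exposure; TIMP-2 ELISA, DMSO-normalised bidirectional fit. Parallel SRB (0.1%, TCA-fixed, 560 nm) total-protein staining gauges cytotoxicity.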
# [2] = read-out: Transforming growth factor beta 1 (TGFb1), TGFB1 (gene 7040); experiment: BSK_KF3CT_TGFb1: BioMAP Diversity Plus: KF3CT Assay for Transforming growth factor beta 1 (TGFb1) Biomarker Activity (AID 2283072); settings: primary human keratinocytes with fibroblasts; actives raise or lower the signal
# How it was run: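 Signal changes in either direction, relative to DMSO, define activity here. TGF-b1 is read by ELISA from a human keratinocyte-fibroblast co-culture 24 h post-dose.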
# [3] = read-out: C-C motif chemokine 2 (Homo sapiens) (UniProt P13500); experiment: BSK_KF3CT_MCP1: BioMAP Diversity Plus: KF3CT Assay for Monocyte Chemoattractant Protein 1 (MCP1/CCL2) Biomarker Activity (AID 2283073); settings: primary human keratinocytes with fibroblasts; actives raise or lower the signal
# How it was run: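 Biomarker MCP-1 is measured by ELISA in primary human keratinocytes co-cultured with foreskin fibroblasts, 24 h after chemical treatment; DMSO serves as the negative control and activity baseline.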
# [4] = read-out: Matrix Metallopeptidase 9 (MMP9), MMP9 (gene 4318); experiment: BSK_KF3CT_MMP9: BioMAP Diversity Plus: KF3CT Assay for Matrix Metallopeptidase 9 (MMP9) Biomarker Activity (AID 2283074); settings: primary human keratinocytes with fibroblasts; actives raise or lower the signal;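 as to AC50: MMP9 protein level quantified by ELISA in the co-culture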
# How it was run: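 Human keratinocyte and foreskin fibroblast co-culture exposed to chemicals for 24 h; MMP9 biomarker measured by ELISA, bidirectional fitting relative to DMSO; cytotoxicity tracked by SRB total protein staining in parallel cultures.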
# CD40, CD40 (gene 958) [5] = experiment: BSK_LPS_CD40: BioMAP Diversity Plus: LPS Assay for CD40 Biomarker Activity (AID 2283076); settings: primary human HUVEC with PBMC; actives raise or lower the signal
# How it was run: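 Using a multiplexed primary human co-culture (umbilical vein endothelium plus PBMC), CD40 was read by ELISA 24 h after dosing, with cytotoxicity tracked by sulforhodamine B staining of parallel cultures and activity fitted bidirectionally versus DMSO.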
# [6] = read-out: E-selectin (Homo sapiens) (UniProt P16581); experiment: BSK_LPS_Eselectin: BioMAP Diversity Plus: LPS Assay for Eselectin Biomarker Activity (AID 2283077); settings: primary human HUVEC with PBMC; actives raise or lower the signal
# How it was run: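 Dose chemical onto LPS-driven HUVEC/PBMC co-culture; after 24 h, run ELISA for E-selectin; fit up- and down-going responses relative to DMSO control.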
# [7] = read-out: Interleukin-8 (IL8), CXCL8 (gene 3576); experiment: BSK_LPS_IL8: BioMAP Diversity Plus: LPS Assay for Interleukin-8 (IL8) Biomarker Activity (AID 2283078); settings: primary human HUVEC with PBMC; actives raise or lower the signal
# How it was run: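 In this LPS system, chemical-treated human umbilical vein endothelium/PBMC co-cultures were harvested at 24 h for IL-8 ELISA.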
# [8] = BSK_LPS_SRB: Viability Assessment in the BioMAP Diversity Plus: LPS Assay (AID 2283079); settings: primary human HUVEC with PBMC;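 also: total protein by sulforhodamine B absorbance as a cytotoxicity measure; measured one day after compound addition; fitted in both directions against DMSO so loss or gain of signal counts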
# How it was run: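 Cytotoxicity endpoint in human endothelial–PBMC co-culture: 24 h exposure, then SRB (0.1%) staining, 560 nm read.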
# [9] = read-out: Interleukin-1 alpha (IL1a), IL1A (gene 3552); experiment: BSK_LPS_IL1a: BioMAP Diversity Plus: LPS Assay for Interleukin-1 alpha (IL1a) Biomarker Activity (AID 2283080); settings: primary human HUVEC with PBMC; actives raise or lower the signal
# How it was run: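 Primary human HUVEC and PBMC co-culture stimulated with LPS is dosed and harvested at 24 h. Both increases and decreases in ELISA-measured IL-1a are scored relative to DMSO.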
# [10] = read-out: Monocyte Chemoattractant Protein-1 (MCP1), CCL2 (gene 6347); experiment: BSK_LPS_MCP1: BioMAP Diversity Plus: LPS Assay for Monocyte Chemoattractant Protein-1 (MCP1) Biomarker Activity (AID 2283081); settings: primary human HUVEC with PBMC; actives raise or lower the signal;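 as to AC50: secreted MCP-1 protein quantified by ELISA in culture supernatant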
# How it was run: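 Values derive from bidirectional fitting against DMSO of ELISA-measured MCP-1 in a human primary endothelial and mononuclear cell co-culture, 24 h after chemical addition under LPS activation.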
# [11] = BSK_LPS_PGE2: BioMAP Diversity Plus: LPS Assay for Prostaglandin E2 (PGE2) Biomarker Activity (AID 2283082); settings: primary human HUVEC with PBMC; actives raise or lower the signal;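 as to AC50: secreted prostaglandin E2 measured by ELISA in LPS-stimulated co-culture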
# How it was run: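 Endpoint derived from bidirectional curve fitting versus DMSO of ELISA-measured PGE2 in LPS-stimulated human primary vascular co-culture (HUVEC with PBMC) harvested at 24 h.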
# [12] = read-out: Macrophage colony-stimulating factor (MCSF), CSF1 (gene 1435); experiment: BSK_LPS_MCSF: BioMAP Diversity Plus: LPS Assay for Macrophage colony-stimulating factor (MCSF) Biomarker Activity (AID 2283083); settings: primary human HUVEC with PBMC; actives raise or lower the signal
# How it was run: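 Bidirectional fit versus DMSO of ELISA-measured M-CSF in co-cultured human umbilical vein endothelial cells and PBMC, sampled 24 h after dosing.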
# [13] = read-out: Tissue Factor, F3 (gene 2152); experiment: BSK_LPS_TissueFactor: BioMAP Diversity Plus: LPS Assay for Tissue Factor Biomarker Activity (AID 2283084); settings: primary human HUVEC with PBMC; actives raise or lower the signal
# How it was run: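 Read-out: CD142 ELISA, 24 h. System: LPS-driven human endothelial/PBMC co-culture. Analysis: up- or down-signal fitted against DMSO.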
# [14] = read-out: Tumor necrosis factor (Homo sapiens) (UniProt P01375); experiment: BSK_LPS_TNFa: BioMAP Diversity Plus: LPS Assay for Tumour Necrosis Factor alpha (TNFa) Biomarker Activity (AID 2283085); settings: primary human HUVEC with PBMC; actives raise or lower the signal
# How it was run: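 Primary human vascular co-culture of HUVEC and PBMC; TNFa ELISA 24 h after treatment, analysed as increase or decrease relative to DMSO control.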
# [15] = read-out: Vascular cell adhesion molecule 1 (VCAM1), VCAM1 (gene 7412); experiment: BSK_LPS_VCAM1: BioMAP Diversity Plus: LPS Assay for Vascular cell adhesion molecule 1 (VCAM1) Biomarker Activity (AID 2283086); settings: primary human HUVEC with PBMC; actives raise or lower the signal
# How it was run: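 Primary human vascular co-culture (umbilical vein endothelium plus PBMC) stimulated with LPS received chemical; 24 h later VCAM-1 was read by ELISA. Overt cytotoxicity was assessed by sulforhodamine B staining of parallel cultures at the same time point.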
# CD38, CD38 (gene 952) = experiment: BSK_SAg_CD38: BioMAP Diversity Plus: SAg Assay for CD38 Biomarker Activity (AID 2283087); settings: primary human HUVEC with PBMC; actives raise or lower the signal
# How it was run: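 Fluorescence ELISA of cell-surface CD38 served as the read-out, with either increase or decrease fitted against DMSO controls. Cells were a human umbilical vein endothelium plus PBMC co-culture under SEB/TSST-1 stimulation, measured 24 h after dosing.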
# CD40, CD40 (gene 958) [16] = experiment: BSK_SAg_CD40: BioMAP Diversity Plus: SAg Assay for CD40 Biomarker Activity (AID 2283088); settings: primary human HUVEC with PBMC; actives raise or lower the signal
# How it was run: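 Endpoint derived by fitting increases or decreases versus DMSO controls. CD40 is detected by fluorescence ELISA in a human vascular co-culture of endothelium and PBMC at 24 h.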
# CD69, CD69 (gene 969) = experiment: BSK_SAg_CD69: BioMAP Diversity Plus: SAg Assay for CD69 Biomarker Activity (AID 2283089); settings: primary human HUVEC with PBMC; actives raise or lower the signal;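 as to AC50: cell surface CD69 protein quantified by ELISA with fluorescence detection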
# How it was run: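 Values derive from bidirectional fitting relative to DMSO vehicle. Cells: umbilical vein endothelium plus peripheral blood mononuclear cells, treated 24 h before fluorescent ELISA for CD69.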
# [17] = read-out: Monocyte Chemoattractant Protein-1 (MCP1), CCL2 (gene 6347); experiment: BSK_SAg_MCP1: BioMAP Diversity Plus: SAg Assay for Monocyte Chemoattractant Protein-1 (MCP1) Biomarker Activity (AID 2283090); settings: primary human HUVEC with PBMC; actives raise or lower the signal
# How it was run: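 MCP-1 levels in the endothelial–PBMC SAg co-culture were quantified by ELISA at 24 h post-dosing; both increases and decreases versus DMSO scored. Cytotoxicity monitored by SRB total protein in parallel cultures.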
# Chain of E-selectin (Homo sapiens) (P16581 whole entry, looked up): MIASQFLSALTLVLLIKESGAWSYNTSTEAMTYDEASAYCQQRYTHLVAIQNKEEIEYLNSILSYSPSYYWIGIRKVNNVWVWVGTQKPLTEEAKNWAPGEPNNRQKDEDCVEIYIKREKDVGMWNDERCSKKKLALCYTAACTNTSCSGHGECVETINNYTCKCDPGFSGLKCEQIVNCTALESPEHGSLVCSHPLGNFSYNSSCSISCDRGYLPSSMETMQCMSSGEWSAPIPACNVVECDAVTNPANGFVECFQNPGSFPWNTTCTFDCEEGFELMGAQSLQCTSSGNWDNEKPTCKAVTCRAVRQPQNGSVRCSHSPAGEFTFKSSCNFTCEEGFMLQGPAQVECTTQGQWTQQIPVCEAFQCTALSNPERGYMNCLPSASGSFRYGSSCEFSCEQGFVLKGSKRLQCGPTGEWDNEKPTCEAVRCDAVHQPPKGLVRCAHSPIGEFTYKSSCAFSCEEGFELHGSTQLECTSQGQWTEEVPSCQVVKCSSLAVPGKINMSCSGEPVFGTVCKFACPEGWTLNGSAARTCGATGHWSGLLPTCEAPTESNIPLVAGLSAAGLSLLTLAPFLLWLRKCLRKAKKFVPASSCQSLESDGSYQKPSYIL
# Chain of Tumor necrosis factor (Homo sapiens) (P01375 whole entry, looked up): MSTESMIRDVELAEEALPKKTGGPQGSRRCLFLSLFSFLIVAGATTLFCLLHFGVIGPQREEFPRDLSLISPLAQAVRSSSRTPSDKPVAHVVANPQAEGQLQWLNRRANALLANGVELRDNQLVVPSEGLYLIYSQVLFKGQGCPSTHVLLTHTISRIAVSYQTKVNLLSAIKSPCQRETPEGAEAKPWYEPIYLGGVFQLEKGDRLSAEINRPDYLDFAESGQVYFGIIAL
compound,measurement,setting,value
Clc1cccc(C(Cl)(Cl)Cl)n1,outcome,[1],inactive
same,outcome,[2],inactive
same,outcome,[3],inactive
same,outcome,[4],inactive
same,outcome,"CD40, CD40 (gene 958) [5]",inactive
same,outcome,[6],inactive
same,outcome,[7],inactive
same,outcome,[8],inactive
same,outcome,[9],inactive
same,outcome,[10],inactive
same,outcome,[11],inactive
same,outcome,[12],inactive
same,outcome,[13],inactive
same,outcome,[14],inactive
same,outcome,[15],inactive
same,outcome,"CD38, CD38 (gene 952)",inactive
same,outcome,"CD40, CD40 (gene 958) [16]",inactive
same,outcome,"CD69, CD69 (gene 969)",inactive
same,outcome,[17],inactive
CC(C)N1C(=O)c2ccccc2NS1(=O)=O,outcome,[1],inactive
same,outcome,[2],inactive
same,AC50,[3],0.535 µM (active)
same,outcome,[4],inactive
same,outcome,"CD40, CD40 (gene 958) [5]",inactive
same,outcome,[6],inactive
same,outcome,[7],inactive
same,outcome,[8],inactive
same,outcome,[9],inactive
same,outcome,[10],inactive
same,outcome,[11],inactive
same,outcome,[12],inactive
same,outcome,[13],inactive
same,outcome,[14],inactive
same,outcome,[15],inactive
same,outcome,"CD40, CD40 (gene 958) [16]",inactive
same,outcome,"CD69, CD69 (gene 969)",inactive
same,outcome,[17],inactive
CC(C)C1(C)N=C(c2ncccc2C(=O)O)NC1=O (configuration not stated),outcome,[1],inactive
same,outcome,[2],inactive
same,outcome,[3],inactive
same,outcome,[4],inactive
same,outcome,"CD40, CD40 (gene 958) [5]",inactive
same,outcome,[6],inactive
same,outcome,[7],inactive
same,outcome,[8],inactive
same,outcome,[9],inactive
same,outcome,[10],inactive
same,outcome,[11],inactive
same,outcome,[12],inactive
same,outcome,[13],inactive
same,outcome,[14],inactive
same,outcome,"CD40, CD40 (gene 958) [16]",inactive
same,outcome,"CD69, CD69 (gene 969)",inactive
same,outcome,[17],inactive
CCC(C)n1c(=O)[nH]c(C)c(Br)c1=O (configuration not stated),outcome,[1],inactive
same,outcome,[2],inactive
same,outcome,[3],inactive
same,outcome,[4],inactive
same,outcome,"CD40, CD40 (gene 958) [5]",inactive
same,outcome,[6],inactive
same,outcome,[7],inactive
same,outcome,[8],inactive
same,outcome,[9],inactive
same,outcome,[10],inactive
same,outcome,[11],inactive
same,outcome,[12],inactive
same,outcome,[13],inactive
same,AC50,[14],10.5 µM (active)
same,outcome,"CD40, CD40 (gene 958) [16]",inactive
same,outcome,"CD69, CD69 (gene 969)",inactive
same,outcome,[17],inactive
CCOc1cc(C(C)(C)C)ccc1C1COC(c2c(F)cccc2F)=N1 (configuration not stated),AC50,[1],15.1 µM (active)
same,AC50,[2],33 µM (active)
same,AC50,[3],20 µM (active)
same,AC50,[4],14.8 µM (active)
same,AC50,"CD40, CD40 (gene 958) [5]",29.2 µM (active)
same,AC50,[6],33.2 µM (active)
same,AC50,[7],26 µM (active)
same,AC50,[8],26.2 µM (active)
same,AC50,[9],30.5 µM (active)
same,AC50,[10],33.4 µM (active)
same,AC50,[11],32.1 µM (active)
same,AC50,[12],20.9 µM (active)
same,AC50,[13],36.8 µM (active)
same,AC50,[14],30.4 µM (active)
same,AC50,"CD40, CD40 (gene 958) [16]",15.8 µM (active)
same,AC50,"CD69, CD69 (gene 969)",20.5 µM (active)
same,AC50,[17],28.5 µM (active)
COC(=O)NC(=S)Nc1ccccc1NC(=S)NC(=O)OC,outcome,[1],inactive
same,outcome,[2],inactive
same,outcome,[3],inactive
same,outcome,[4],inactive
same,outcome,"CD40, CD40 (gene 958) [5]",inactive
same,outcome,[6],inactive
same,outcome,[7],inactive
same,outcome,[8],inactive
same,outcome,[9],inactive
same,outcome,[10],inactive
same,outcome,[11],inactive
same,AC50,[12],22.8 µM (active)
same,outcome,[13],inactive
same,outcome,[14],inactive
same,outcome,"CD40, CD40 (gene 958) [16]",inactive
same,outcome,"CD69, CD69 (gene 969)",inactive
same,outcome,[17],inactive
COC(=O)c1c(C(F)F)nc(C(F)(F)F)c(C2=NCCS2)c1CC(C)C,outcome,[1],inactive
same,outcome,[2],inactive
same,outcome,[3],inactive
same,outcome,[4],inactive
same,AC50,"CD40, CD40 (gene 958) [5]",7.78 µM (active)
same,outcome,[6],inactive
same,outcome,[7],inactive
same,AC50,[8],31.9 µM (active)
same,outcome,[9],inactive
same,outcome,[10],inactive
same,AC50,[11],12.2 µM (active)
same,AC50,[12],14.3 µM (active)
same,outcome,[13],inactive
same,AC50,[14],8.66 µM (active)
same,AC50,"CD40, CD40 (gene 958) [16]",24 µM (active)
same,outcome,"CD69, CD69 (gene 969)",inactive
same,outcome,[17],inactive
